Source: PubChem (several laboratories)
Compounds with a hit are over-represented: about 12% of the library has one in this group of screens.
ROMK primary: human ROMK K+ channel modulation, primary screen. B-score at 10 µM. Tet-inducible ROMK, thallium flux fluorescence; actives lie on both sides. hit rate 2% among 130,000. P48048;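 active = signal ratio slope over the read window, or its plate-corrected B-score, at least 3 SD from the plate mean, either direction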;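 also: B-score of the F/F0 ratio slope over 7 to 12 s after thallium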
Cl transport mod: KCC2 (human) Cl- transport modulation | B-score of Tl+ flux slope (higher = more flux/activation; lower = inhibition) at 10 µM | hit rate 2.2% among 190,000 | Q9H2X9 | AID 1456 | KCC2 cells, thallium flux FluoZin-2 fluorescence;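 active = thallium flux slope and its plate-corrected score both differing from the plate sample mean at a set confidence after two filtering rounds, in either direction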;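 also: slope of fluorescence scaled to starting intensity during 10 to 20 s after thallium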
Target sequence (Q9H2X9 whole entry, looked up): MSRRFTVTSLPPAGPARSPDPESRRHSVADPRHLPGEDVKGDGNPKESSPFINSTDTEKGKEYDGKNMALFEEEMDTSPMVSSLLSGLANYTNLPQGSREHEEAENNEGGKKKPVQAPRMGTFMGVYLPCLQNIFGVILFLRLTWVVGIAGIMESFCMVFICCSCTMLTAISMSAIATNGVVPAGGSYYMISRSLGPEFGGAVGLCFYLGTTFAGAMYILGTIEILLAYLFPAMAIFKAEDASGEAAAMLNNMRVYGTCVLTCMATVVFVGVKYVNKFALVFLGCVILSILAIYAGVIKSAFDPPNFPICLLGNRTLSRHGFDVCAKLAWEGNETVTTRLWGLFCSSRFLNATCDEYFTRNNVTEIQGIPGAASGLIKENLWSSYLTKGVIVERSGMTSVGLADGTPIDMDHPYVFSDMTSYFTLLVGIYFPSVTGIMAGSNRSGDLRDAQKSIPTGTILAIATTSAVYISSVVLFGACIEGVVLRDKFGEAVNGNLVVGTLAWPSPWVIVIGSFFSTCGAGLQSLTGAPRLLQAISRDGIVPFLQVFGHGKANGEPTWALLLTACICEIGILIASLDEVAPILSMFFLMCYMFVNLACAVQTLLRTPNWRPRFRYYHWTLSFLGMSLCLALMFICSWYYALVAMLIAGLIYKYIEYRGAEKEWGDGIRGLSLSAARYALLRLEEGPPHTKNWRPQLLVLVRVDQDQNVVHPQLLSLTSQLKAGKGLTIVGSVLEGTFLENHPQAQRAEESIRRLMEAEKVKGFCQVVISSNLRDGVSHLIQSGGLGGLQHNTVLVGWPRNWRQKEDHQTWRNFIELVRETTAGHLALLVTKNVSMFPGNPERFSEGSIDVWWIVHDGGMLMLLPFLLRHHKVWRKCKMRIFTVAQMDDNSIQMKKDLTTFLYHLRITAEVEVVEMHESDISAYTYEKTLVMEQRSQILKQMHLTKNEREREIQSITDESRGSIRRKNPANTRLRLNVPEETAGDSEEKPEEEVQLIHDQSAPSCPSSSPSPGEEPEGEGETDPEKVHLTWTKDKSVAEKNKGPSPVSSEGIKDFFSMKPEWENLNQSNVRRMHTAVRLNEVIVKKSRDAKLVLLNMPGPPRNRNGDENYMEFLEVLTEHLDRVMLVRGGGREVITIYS
INS promoter inh: TRM-6 insulin promoter activity inhibition. inhibition, % at 2 µM. TRM-6 cells (human fetal islet line), insulin promoter-eGFP reporter, imaging; reporter expression induced with tamoxifen. hit rate 0.9% among 130,000;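 active = inhibition above the mean plus 3 SD, with well images judged a real hit on visual review, cut at about 60% in these data, passing the limit was not always enough; inconclusive = inhibition over the cutoff but images rejected on review; inactive = inhibition not above the cutoff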
L major viab: inhibitors of Leishmania major promastigote growth. Leishmania major promastigotes, resazurin fluorescence viability. inhibition, % at 10 µM. hit rate 9% among 200,000. AID 1063; in the data active = inhibition above about 50%;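 also: promastigotes grown with compound for 44 hours at 28 °C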
Ins promoter up: MIN6 insulin promoter up-regulation; hit rate 0.3% among 190,000; z-score at 5 µM; MIN6 insulin promoter-GFP reporter, high-content imaging; hits give high values; AID 1625;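 active = z-score above 3 at 5 µM with at least 500 cells counted in the well; inconclusive = wells under 500 cells, flagged as cytotoxic or low count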
WT yeast gro inh: growth inhibition of WT yeast, mitochondrial fusion screen | AID 1362 | mitochondrial fusion phenotypic screen, WT strain | hit rate 2.1% among 190,000 | inhibition, % at 10 µM; in the data active = inhibition above about 58%; tested in S. cerevisiae
* hit, by the source's call; i = inactive; ? = inconclusive; . = not tested or not shown.

SMILES	ROMK primary	Cl transport mod	INS promoter inh	L major viab	Ins promoter up	WT yeast gro inh
CCc1nnc(NC(=O)CSc2nnc(COc3ccccc3)n2-c2ccc(C)cc2)s1	0.832	.	-88.2	-2.3	0.59	-2.7
Cc1ccc(C)c(OCCOCCN2CCOCC2)c1	.	0.605	20.0	91.8*	0.62	5.4
COc1cc(/C=N/n2c(C)n[nH]c2=S)ccc1OCc1ccc(F)cc1	0.176	-0.253	-13.8	13.4	0.2	15.2
COc1ccc(CN(Cc2ccc(C(=O)O)cc2)C(=S)Nc2ccccc2Cl)cc1OC	0.87	-0.0441	.	3.5	0.32	-13.3
COc1ccc(-c2nc3c4ccccc4ccn3c2CN2CCCCC2)cc1	0.245	-1.24	-7.1	100.0*	-0.91	18.7
CC(C)(C)NC(=O)CSCc1ccc(Br)cc1	-0.0543	-0.28	.	-1.6	-0.61	-4.7
CCC(=O)N1CCN(c2ccccc2NC(=S)NC(=O)c2cccc([N+](=O)[O-])c2)CC1	0.0234	0.492	-76.2	61.2*	-1.66	23.5
O=C(NC(=S)Nc1ccccc1N1CCOCC1)c1ccco1	.	18.5*	.	-4.4	0.59	7.9
Cc1ccc(C(OCC(C)(C)C[N+](C)(C)C)c2ccccc2)cc1 (centres undefined)	0.0146	-0.0934	-31.2	100.0*	.	12.4
CCNC(=O)COC(=O)c1csc2c1CCCC2	-1.39	0.64	.	-8.2	0.18	-11.7
COc1ccc(OC)c(NC(=O)COC(=O)/C=C/c2c(C)nn(C3CCS(=O)(=O)C3)c2Cl)c1 (centres undefined)	.	0.665	-31.6	1.7	-1.33	14.1
COc1ccc(CNCc2cccc(Cl)c2)cc1	-0.589	-0.232	35.7	65.8*	-0.05	3.1
Cc1ccc(-n2ncc3c(N4CCCC4)ncnc32)c(C)c1	0.0199	-1.15	.	35.4	.	6.0
O=C(CCN1CCCCCC1)Nc1cccc(F)c1	0.0295	.	-6.2	-0.8	0.34	6.9
CC(=O)c1cc2c(cc1NC(=O)CCNC(=O)c1ccccc1Cl)OCO2	.	-0.672	26.5	-5.9	0.86	-12.3
Cc1ccc(S(=O)(=O)/N=C2\SC(CC(=O)Nc3ccc(F)cc3)C(=O)N2c2ccccc2)cc1 (centres undefined)	-1.44	-0.125	-44.8	63.4*	0.69	-0.4
COc1ccc(-n2nc([N+](=O)[O-])c(=NCc3cccnc3)n2O)cc1	-0.466	-0.476	6.9	82.1*	-0.11	-0.9
Cc1cc(C)c(C)c(OCCOCCN2CCOCC2)c1	.	0.029	-50.0	55.4*	0.32	-2.8
O=C1NC2(CCCCC2)C(=O)N1Cc1cccc(C(F)(F)F)c1	-0.313	1.04	25.0	98.0*	.	-1.3
Cc1ccc2nc(NC(=O)c3ccc(N4C(=O)CCC4=O)cc3)sc2c1	-0.413	-0.416	16.7	-3.9	0.37	-2.4
CC(=O)NC/C(C)=N\Nc1ccc([N+](=O)[O-])cc1	-0.124	-0.276	-41.2	62.7*	0.5	77.9*
COc1ccccc1S(=O)(=O)Nc1cc(S(=O)(=O)N2CCCCC2)ccc1N1CCOCC1	-1.47	-0.0458	-94.1	10.2	-0.3	-3.6
COC(=O)c1sccc1NC(=S)N1CC(C)CC(C)C1 (centres undefined)	-0.942	0.0157	.	-6.8	0.92	54.7
Cc1ccc(C)c(N2CCN(C(=O)c3ccc(Cn4c(=O)[nH]c5ccccc5c4=O)cc3)CC2)c1	0.0407	.	.	98.0*	-0.59	40.5
CC(Oc1ccc(Cl)cc1Cl)C(=O)Nc1ccc(N2CCN(C)CC2)cc1 (centres undefined)	.	0.0135	-36.0	100.3*	-0.12	25.8
SMILES	ROMK primary	Cl transport mod	INS promoter inh	L major viab	Ins promoter up	WT yeast gro inh
O=Cc1ccc2noc(-c3ccc(F)cc3)c2c1	-3.13*	-0.935	-12.5	2.2	.	-9.3
Cc1ccc(NC(=O)N2CCCCC2)cc1[N+](=O)[O-]	.	.	.	.	-0.21	.
CCOC(=O)Cc1ccc(NCc2ccc(Cl)cc2)cc1	-0.562	0.00413	.	100.2*	-0.33	8.2
CCOC(=O)c1ccc(NC(=O)Cn2nnc(-c3ccccc3)n2)cc1	-0.00419	.	-21.4	3.1	-0.45	-0.6
CCCCN1C2=C(C(=O)CCC2)C(c2ccc(Cl)c(Cl)c2)C2=C1c1ccccc1C2=O (centres undefined)	.	.	16.7	4.6	-0.04	67.4*
COc1cccc(NC(=S)N2CCC(N(C)CC3CCCO3)CC2)c1 (centres undefined)	0.494	0.0709	11.1	94.3*	0.57	-0.1
O=C1/C(=C\c2ccsc2)N2CCC1CC2	0.144	1.59	.	.	0.5	.
COc1ccc(OC)c(N2Cc3cc(C)c(C)cc3C2)c1	.	-0.73	-5.3	86.5*	.	3.8
COc1ccc(C(NC(=O)c2cccnc2)c2cc(Cl)c3cccnc3c2O)cc1OC (centres undefined)	.	0.0607	-48.3	98.1*	-1.33	-21.3
O=C(O)Cn1nnnc1SCC(=O)Nc1ccc(OC(F)(F)F)cc1	0.501	.	64.3	-0.3	0.02	-4.9
O=C(COC(=O)c1ccc(Cl)nc1)Nc1ccccc1OC(F)F	-0.0627	0.0438	.	-0.3	-0.08	-16.9
Cc1cc(SCC(=O)Nc2c(C)n(C)n(-c3ccccc3)c2=O)n2c(nc3ccccc32)c1C#N	.	-0.193	12.7	86.7*	.	.
Cc1ccc(CNC(=O)C2CC(=O)N(CCC(C)C)C2)cc1 (centres undefined)	0.0251	1.33	40.7	-5.5	0.58	5.5
CCOC(=O)c1cnc2ccccc2c1NCc1ccco1	.	.	.	.	-0.74	.
CCCCNC(=O)C1CC(=O)N(c2ccc(OC)cc2)C1c1ccc(OC)cc1 (centres undefined)	.	-0.0987	13.2	-8.4	-0.23	-4.2
Cc1ccc2c(CSc3nnc(N)s3)cc(=O)oc2c1	-0.201	0.309	-1.8	-1.6	-0.18	-4.8
Cc1c(C(=O)N2CCc3ccccc32)oc2ccccc12	.	-2.82	14.3	81.2*	-0.03	31.9
Cc1nnsc1C(=O)N/N=C/c1ccc2ccccc2c1O	.	-3.93	.	100.0*	-4.07	3.3
CCN(CC)c1ccc(C(=O)OCC(=O)Nc2ccc3[nH]c(=O)[nH]c3c2)cc1	-0.544	0.292	-27.8	10.0	-0.02	4.2
CC(C)CN1CCNC(=O)C1CC(=O)NCCc1cnn(-c2ccccc2)c1 (centres undefined)	0.108	-0.117	.	-0.8	0.85	3.9
C=CCn1c(SCC(=O)c2cccs2)nc2sc(CC)cc2c1=O	.	.	-6.2	-3.1	-0.1	-1.7
CC(=O)c1ccc(NC(=S)NC(C)c2ccc(Cl)cc2Cl)cc1 (centres undefined)	0.0155	0.599	27.3	10.4	0.11	83.9*
Cc1ccc(N2C(=O)c3cccc4c(Oc5ccccc5[N+](=O)[O-])ccc(c34)C2=O)c(C)c1	-1.14	-1.05	0.0	97.4*	1.38	3.1
Cc1ccc(CNC(=O)C(Cc2ccccc2)NS(=O)(=O)c2ccc(Br)s2)cc1 (centres undefined)	-0.496	-0.119	-50.0	25.6	-0.29	81.0*
COC(=O)c1c(C(=O)OC)n(CCCN)c2ccc(C)cc12	.	-0.429	-410.0	58.5*	-0.18	.
Cn1c(=O)n(CCc2ccccc2)c(=O)c2c1nc1n2CCCN1CCc1ccccc1	.	0.0358	-12.5	28.3	-1.64	67.1*
O=C(c1ccccn1)N1N=C2/C(=C/c3ccccc3)CCCC2C1c1ccccc1 (centres undefined)	.	-2.38	0.0	93.9*	-0.38	53.5
